About 350 (25%) of roughly 1,400 compounds were called active. Inconclusive results (about 2%) are left out. No rule for the calls is given here. Only a sample is shown. Measured potencies and affinities stand elsewhere.
Experiment: C. difficile growth inhibition, confirmation, 4-point retest (AID 1224921);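 also: plate controls were DMSO wells for no effect and levofloxacin 16 µg/mL wells for full effect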
Conditions: Clostridioides difficile clinical isolate growth, OD600, 24 h, hits give low values; at 30 µM unless noted

Max activity, inactive:
CCC(=O)N[C@@H]1C=C[C@H](CC(=O)OC)O[C@H]1CO -12.4%, CN1CCN(C(=O)C[C@H]2C[C@H]3c4cc(NC(=O)Cc5ccncc5)ccc4O[C@H]3[C@H](CO)O2)CC1 13.8%, C[C@H](CO)N1C[C@H](C)[C@H](CN(C)Cc2ccc(C(F)(F)F)cc2)OCCCC[C@H](C)Oc2ccc(NC(=O)CCCN(C)C)cc2C1=O 31.1%, C[C@@H]1CN([C@@H](C)CO)C(=O)c2cc(/C=C/c3ccccc3)cnc2O[C@H]1CN(C)C(=O)NC1CCCCC1 -30.5% [at 8 µM], CCCN1C[C@@H](C)[C@H](OC)CN(C)C(=O)c2cc(NC(=O)COC)ccc2OC[C@@H]1C 15%, COc1cccc(S(=O)(=O)Nc2ccc3c(c2)[C@@H]2C[C@H](CC(=O)NC4CCCCC4)O[C@H](CO)[C@@H]2O3)c1 27.9%, COc1ccccc1CNC(=O)C[C@H]1C[C@@H]2c3cc(NC(=O)Nc4ccc(C(F)(F)F)cc4)ccc3O[C@@H]2[C@H](CO)O1 28%, COc1ccccc1CNC(=O)C[C@H]1C[C@H]2c3cc(NC(=O)Nc4ccc(C(F)(F)F)cc4)ccc3O[C@H]2[C@@H](CO)O1 26.5%, COc1ccccc1CNC(=O)C[C@@H]1C[C@@H]2c3cc(NC(=O)Nc4ccc(C(F)(F)F)cc4)ccc3O[C@@H]2[C@H](CO)O1 28.8%, CCCN1C[C@H](C)[C@H](OC)CN(C)C(=O)c2cc(NC(=O)c3cccc(F)c3)ccc2OC[C@H]1C 8.18% [at 8 µM], C[C@@H]1CN([C@H](C)CO)C(=O)c2ccccc2-c2ccccc2CO[C@H]1CN(C)C(=O)[C@H](C)c1ccccc1 15.9%, CC(C)CC#Cc1ccc2c(c1)O[C@@H](CN(C)CC1CCOCC1)[C@H](C)CN([C@H](C)CO)S2(=O)=O 29%, C[C@@H]1CN([C@H](C)CO)C(=O)Cc2cc(NC(=O)C3CC3)ccc2O[C@@H]1CN(C)Cc1ccc(Oc2ccccc2)cc1 25.1%, COc1ccccc1C#Cc1ccc2c(c1)O[C@H](CN(C)Cc1cccnc1)[C@@H](C)CN([C@@H](C)CO)S2(=O)=O 53.8%, CCS(=O)(=O)Nc1ccc2c(c1)C(=O)N(C)C[C@H](OC)[C@@H](C)CN(CC1CCCC1)[C@@H](C)CO2 -15.1% [at 8 µM], C[C@@H]1CN([C@@H](C)CO)S(=O)(=O)c2ccc(C#CC3CCCCC3)cc2O[C@@H]1CN(C)Cc1cccnc1 69.7%, C[C@@H]1CN([C@H](C)CO)S(=O)(=O)c2ccc(-c3ccccc3)cc2O[C@H]1CN(C)Cc1ccncc1 33.9%, COc1ccccc1C#Cc1ccc2c(c1)O[C@@H](CN(C)Cc1cccnc1)[C@H](C)CN([C@@H](C)CO)S2(=O)=O 26.4%, CC(C)C#Cc1ccc([C@@H]2[C@@H](C#N)N(C(=O)C3CCC3)[C@H]2CO)cc1 32.2% [at 8 µM], C[C@@H]1CN([C@@H](C)CO)S(=O)(=O)c2ccc(C3=CCCCC3)cc2O[C@H]1CN(C)Cc1ccncc1 29.4%, CCCC#Cc1ccc2c(c1)O[C@H](CN(C)Cc1ccncc1)[C@@H](C)CN([C@H](C)CO)S2(=O)=O 11.6%, COCC(=O)Nc1ccc2c(c1)OC[C@H](C)N(Cc1cncnc1)C[C@@H](C)[C@@H](OC)CN(C)C2=O -11.6%, O=C(Nc1cc(F)ccc1F)N[C@H]1CC[C@@H](CC(=O)N2CCc3ccccc3C2)O[C@H]1CO -5.46% [at 0.5 µM], O=C(C[C@H]1C=C[C@@H](NC(=O)c2ccccn2)[C@H](CO)O1)NCc1cc(F)cc(F)c1 7.65%, CO[C@H]1CN(C)C(=O)c2cc(NC(=O)c3ccccc3)ccc2OC[C@H](C)N(CC2CC2)C[C@H]1C -5.21% [at 8 µM], O=C(Nc1cc(F)ccc1F)N[C@@H]1CC[C@H](CC(=O)N2CCc3ccccc3C2)O[C@@H]1CO 29.6%, CCCC#Cc1ccc2c(c1)O[C@H](CN(C)Cc1cccnc1)[C@@H](C)CN([C@H](C)CO)S2(=O)=O 41%, CO[C@H]1CN(C)C(=O)c2cc(NC(C)=O)ccc2OC[C@H](C)N(Cc2nccs2)C[C@H]1C 16%, O=C1O[C@@H](c2ccccc2)[C@@H](c2ccccc2)N2[C@@H](c3ccc(O)cc3)[C@]3(C(=O)Nc4ccc(C#CC5=CCCCC5)cc43)[C@@H](C(=O)O)[C@H]12 28.7% [at 8 µM], CCCNC(=O)N[C@@H]1C=C[C@@H](CC(=O)N2CCN(C)CC2)O[C@H]1CO -11.4%, Cc1noc(C)c1NC(=O)N[C@H]1CC[C@H](CC(=O)Nc2ccc(-c3ccccc3)cc2)O[C@H]1CO 16%, CCCC(=O)Nc1ccc2c(c1)C(=O)N(C)[C@H]1CC[C@@H](CC(=O)OC)O[C@@H]1CO2 -11% [at 0.5 µM], Cc1ccc(-c2ccc3c(c2)O[C@@H](CN(C)Cc2cccnc2)[C@H](C)CN([C@H](C)CO)S3(=O)=O)cc1 16.8%, NC(=O)[C@H]1[C@@H]2C(=O)O[C@@H](c3ccccc3)[C@@H](c3ccccc3)N2[C@@H](c2ccc(O)cc2)[C@]12C(=O)Nc1ccc(C#CC3(O)CCCCCC3)cc12 32.1%, C[C@H]1CN([C@@H](C)CO)S(=O)(=O)c2ccc(C#CC3(O)CCCC3)cc2O[C@H]1CN(C)C(=O)Nc1ccc(F)cc1 15.4% [at 8 µM], C[C@H](CO)N1C[C@H](C)[C@@H](CN(C)Cc2ccc(Cl)c(Cl)c2)Oc2ccc(NS(=O)(=O)c3ccccc3)cc2CC1=O 28.2%, CO[C@@H]1CN(C)C(=O)c2cc(NC(=O)c3ccc(Oc4ccccc4)cc3)ccc2OC[C@H](C)NC[C@H]1C -11.3% [at 0.5 µM], CC(C)CC#Cc1ccc2c(c1)O[C@@H](CN(C)Cc1ccncc1)[C@@H](C)CN([C@H](C)CO)S2(=O)=O 7.2% [at 0.5 µM], O=C(C[C@@H]1CC[C@@H](NC(=O)CCN2CCCCC2)[C@@H](CO)O1)Nc1nccs1 -8.84% [at 1.95 µM], CCS(=O)(=O)Nc1ccc2c(c1)C(=O)N(C)C[C@H](OC)[C@@H](C)CN(C(C)=O)[C@H](C)CO2 8.06%, CO[C@@H]1CN(C)C(=O)c2cc(NC(=O)c3ccc(-c4ccccc4)cc3)ccc2OC[C@H](C)NC[C@H]1C 10.1% [at 1.95 µM], CCc1cnc(N2[C@H](CO)[C@@H](c3ccc(C4=CCCCC4)cc3)[C@@H]2C#N)s1 36.5% [at 0.5 µM], C[C@H]1CN([C@@H](C)CO)S(=O)(=O)c2ccc(/C=C/c3ccccc3)cc2O[C@H]1CN(C)C(=O)NC1CCCCC1 52.4%, COCC(=O)Nc1ccc2c(c1)OC[C@@H](C)N(Cc1ccccc1OC)C[C@@H](C)[C@H](OC)CN(C)C2=O -8.61% [at 7.5 µM], CC(C)COC(=O)N(C)C[C@@H]1OCc2ccccc2-c2c(n(C)c3ccccc23)C(=O)N([C@@H](C)CO)C[C@@H]1C -18.1% [at 8 µM], CCC(=O)Nc1ccc2c(c1)C(=O)N(C)C[C@@H](OC)[C@@H](C)CN(Cc1cncnc1)[C@@H](C)CO2 -7.99% [at 0.5 µM], C[C@@H]1CN([C@@H](C)CO)C(=O)Cc2cc(NS(C)(=O)=O)ccc2O[C@@H]1CN(C)Cc1ccc(Oc2ccccc2)cc1 36.1% [at 35 µM], C[C@H](CO)N1C[C@H](C)[C@@H](CN(C)Cc2ccncc2)Oc2cc(-c3ccccc3)ccc2S1(=O)=O 23.5%, C[C@@H]1CCCCO[C@H](CN(C)CC2CCCCC2)[C@H](C)CN([C@@H](C)CO)C(=O)c2cc(NC(=O)Nc3ccccc3)ccc2O1 9.95%, C[C@@H]1CCCCO[C@H](CN(C)CC2CCCCC2)[C@H](C)CN([C@@H](C)CO)C(=O)c2cc(NC(=O)Nc3ccc(F)cc3)ccc2O1 11.6%, CO[C@H]1O[C@H](CO)[C@@H](OC(=O)Nc2ccccc2)[C@H](OC(=O)Nc2ccc3c(c2)OCO3)[C@H]1OC(=O)Nc1ccc2c(c1)OCO2 -7.27% [at 1.95 µM], Cc1ccccc1S(=O)(=O)NCC[C@H]1CC[C@H](NC(=O)Nc2cccc(Cl)c2)[C@@H](CO)O1 13.2%, CO[C@@H]1CN(C)C(=O)c2cc(NC(C)=O)ccc2OC[C@H](C)N(Cc2nccs2)C[C@@H]1C 24.6%, CC(C)C#Cc1ccc([C@@H]2[C@@H](CO)N(C(=O)c3cccc(F)c3)[C@H]2C#N)cc1 15.2%, N#C[C@@H]1[C@@H](c2ccc(C#Cc3ccc(F)cc3)cc2)[C@H](CO)N1C(=O)C1CCC1 35.7%, N#C[C@H]1[C@@H](c2ccc(-c3ccc(F)cc3)cc2)[C@H](CO)N1C(=O)Cc1ccccc1 29.3% [at 8 µM], CC(C)NC(=O)N1[C@H](C#N)[C@@H](c2ccc(-c3ccc(F)cc3)cc2)[C@@H]1CO 21.4% [at 8 µM], CO[C@H]1O[C@H](CO)[C@@H](OC(=O)c2ccc(Br)cc2)[C@H](OC(=O)c2cc3ccccc3[nH]2)[C@H]1OC(=O)c1cc2ccccc2[nH]1 39.8%, CC(C)CC#Cc1ccc2c(c1)O[C@H](CN(C)Cc1ccncc1)[C@H](C)CN([C@@H](C)CO)S2(=O)=O 25.7%

From PubChem BioAssay AID1224921 (Broad Institute, 2016)
